HCMV antiviral: blocks human cytomegalovirus replication | HFF cells, HCMV-luciferase reporter, 72 h; active compounds read low | activity change, negative = inhibition, % at 57.5 µM | 410,000 tested, 4.5% active | AID 1259415; in the data active = activity change below about -60%; inconclusive = no clear call, values can overlap the other calls; inactive = above about -39%
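After 16 h attachment at 37C, HFF cells received test compound and HCMV-luciferase (1 PFU/cell); reporter luminescence read 72 h later, data normalized against buffer-only and known inhibitor Salinomycin.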
FMDV inh: antivirals against foot and mouth disease virus | FMDV antiviral cell-based qHTS | Potency, µM (doses to about 57.9 µM), hits mostly inhibitors | AID 1159524 | 410,000 tested, 1.2% active; calls by dose curve; tested in HEK293T cells; also: read-out not given here; nearly all actives have a fitted effect of over 45% in size
VACV mCherry inh: vaccinia inhibition (mCherry reporter); Vaccinia virus mCherry reporter infection, fluorescence; 310,000 tested, 0.63% active; Potency, µM (titrated, usually from 36.5 µM), actives largely listed as inhibitors; calls by dose curve; tested in A549 cells; also: nearly all actives have a fitted effect of over 35% in size
HCV inhibitor: HCV inhibition | AID 651820 | Potency, µM (doses to about 41.8 µM), most hits filed as inhibitors | Huh7.5.1 HCVcc-Cre infection, luciferase reporter, 44 h | 340,000 tested, 3.4% active; active = well fitted inhibition curve with a large enough effect; inconclusive = small, poorly fitted or top-dose-only effect, or another doubt; inactive = no such curve, though single readings can be large or run the other way
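Compounds are dispensed onto cells plated 4 h earlier at 1,000 per well, with HCVcc-Cre virus (about 0.5 moi) added next. Following 44 h of culture, luminescent signal is measured for 15 sec after 15 min with substrate at room temperature.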
VACV Venus inh: inhibitors of vaccinia virus (Venus reporter). Vaccinia virus Venus reporter expression, fluorescence. Potency, µM (series often up to 36.5 µM), most hits filed as inhibitors. 330,000 tested, 0.46% active. AID 720580; calls by dose curve; tested in A549 cells; also: nearly all actives have a fitted effect of over 30% in size
Numbers stand for hits; . = inactive; ? = inconclusive; / = no result given; + = active, no number; ! = repeats disagree. This is a sample that favours compounds with a hit; in the whole collection about 7.3% have one here.

SMILES | HCMV antiviral | FMDV inh | VACV mCherry inh | HCV inhibitor | VACV Venus inh
CCOc1ccc(-n2c(=O)c3sccc3n(CC(=O)Nc3cccc(OC)c3)c2=O)cc1 | + | . | / | . | /
CC(NNC(=S)N1CCCCCC1)c1ccc2ccccc2n1 (centres undefined) | -93.5 | . | 5.62µM | / | .
O=C(O)/C=C1\NC(=O)c2ccccc21 | . | . | / | . | .
COc1ccccc1-c1nnc(NC(=O)CCS(=O)(=O)c2ccccc2)o1 | . | . | 8.91µM | . | ?
CCOC(=O)c1c(NC(=O)CN(CC)CC)sc2c1CCN(C(=O)OCC)C2 | ? | ? | ? | 2.82µM | ?
CC(=O)N1c2ccccc2C(=O)C1N1CCN(c2cc(Cl)ccc2C)CC1 (centres undefined) | ? | ? | . | / | .
CN1CCN(c2nc(C#N)cc(-c3ccccc3)n2)CC1 | . | . | / | 10µM | .
Cc1ccn2c(Nc3ccc4c(c3)OCO4)c(-c3ccc(C)o3)nc2c1 | . | . | . | / | .
Cc1cc(NCCN2CCOCC2)n2nc(C)c(-c3ccc(Cl)cc3)c2n1 | . | ? | / | 10µM | .
CCOP(=O)(Nc1ccc2c(c1)C(=NNC(N)=S)c1ccccc1-2)OCC | . | 35.5µM | 11.2µM | 11.2µM | ?
CCCCCCSc1ccc(-c2nc3cnccn3c2NC2CCCCC2)cc1 | . | ? | . | / | .
COC(=O)C(C)Sc1nc2c([nH]c3ccccc32)c(=O)n1-c1ccc(OC)cc1 (centres undefined) | . | . | . | / | .
O=C1NCCOC(=O)[C@H](Cc2ccc(F)cc2)CC/C=C/C[C@H]1CC(=O)N(CCO)Cc1ccccc1 | . | ? | . | ? | ?
O=C(Cn1c(=O)c2cccn2c2ccccc21)Nc1cc(F)ccc1F | . | . | . | 11µM | .
O=c1oc2ccccc2cc1-c1nc(-c2cccc(Cl)c2)cs1 | . | . | . | / | .
COc1ccc(CNC(=O)c2ccc3c(c2)N(C)C(=O)C2CCCCN32)cc1OC (centres undefined) | . | . | . | / | .
Cc1ccc(Nc2ncc(C(=O)NCCCN3CCN(C)CC3)c3ccccc23)cc1Cl | . | . | . | 10µM | .
CCOC(=O)c1c(-c2ccccc2)c2cc(OC)ccc2n1CCCN(C)C | . | . | / | 14µM | /
CC(C)CC(N)c1csc(NC(=O)NCCc2ccccc2)n1 (centres undefined) | . | . | . | / | .
O=C(N/N=C/c1cccc(C(F)(F)F)c1)c1ccc(O)cc1 | . | . | . | . | .
O=S(=O)(c1ccc(NC(=S)NCCC(c2ccccc2)c2ccccc2)cc1)N1CCOCC1 | -98.9 | ? | 10µM | ? | 11.2µM
COc1ccc(-c2cnc3c(NC=O)cc(-c4ccc(N(C)C)cc4)cn23)cc1OC | . | / | / | / | /
O=C(COC(=O)C1CC2C=CC1C2)Nc1ccc([N+](=O)[O-])cc1 (centres undefined) | . | . | . | . | .
COc1ccc(NC(=O)C2CCN(S(=O)(=O)c3c(C)noc3/C=C/c3ccco3)CC2)cc1 | -67 | . | . | / | .
CCOc1cccc2sc(NC(=O)CCS(=O)(=O)c3ccccc3)nc12 | / | . | ? | 22µM | .
SMILES | HCMV antiviral | FMDV inh | VACV mCherry inh | HCV inhibitor | VACV Venus inh
CCCC(=O)Nc1nc2ccc(NC(=O)c3ccc(Br)o3)cc2s1 | . | . | / | 7.9µM | ?
Cc1nc2c([nH]c3ccc(Br)cc32)s1 | ? | . | . | 10µM | .
CCCN1CNc2c(c(=O)[nH]c(=S)n2CCc2ccsc2)C1 | / | / | . | / | .
CC(=O)NC(Cc1cccc(C)c1)C(=O)NC1CCN(C(=O)c2ccc([N+](=O)[O-])cc2)CC1 (centres undefined) | -74 | . | . | . | .
Cc1cc(C)cc(NC(=O)c2ccc3oc(=O)c(S(=O)(=O)c4ccc(F)cc4)cc3c2)c1 | . | 20µM | . | / | .
Cc1[nH]n2c(=O)cc(-c3ccc([N+](=O)[O-])cc3)nc2c1-c1ccccc1 | . | . | . | 10µM | .
COc1cc(NC(=O)c2nccn2C)cc(C(=O)Nc2cccc(C(F)(F)F)c2)c1 | . | . | ? | 2.5µM | ?
CCOC(=O)n1c(=O)oc2ccccc21 | -96.0 | . | . | . | .
COc1ccccc1/C=C(\C#N)c1nc(-c2cc3ccccc3oc2=O)cs1 | . | . | . | / | .
N#Cc1sc2nc(C3CC3)cc(-c3ccccc3)c2c1N | ? | . | . | ? | .
Cc1ccc(S(=O)(=O)N2CCN(Cc3nnc(-c4c(-c5ccccc5)noc4C)o3)CC2)cc1 | . | 40µM | . | ? | .
COc1ccc(C(=O)Nc2ccc(NC(=O)c3cccs3)cc2)cc1[N+](=O)[O-] | . | . | . | . | .
COc1ccc(CC2C(=O)NC(C)C(=O)N(C)C3Cc4ccc(cc4)Oc4cc(ccc4O)CC(C(=O)NC(C)C(=O)NC(C)C(=O)N2C)N(C)C3=O)cc1 (centres undefined) | -101 | . | ? | ? | ?
O=C(O)c1cccc(N/N=C/c2cc(Br)cc(Br)c2O)c1 | . | . | . | . | .
CN(C)CCCN(C(=O)c1ccc(C(=O)c2ccccc2)cc1)c1nc2cc3c(cc2s1)OCO3 | ? | ? | ? | 14µM | ?
Cn1nc([N+](=O)[O-])c(C(C#N)c2nc3ccccc3n2C)c(Cl)c1=O (centres undefined) | -75.6 | . | . | . | .
CCCCC(=O)NC(c1ccc([N+](=O)[O-])cc1)c1c(O)ccc2ccccc12 (centres undefined) | -99 | 20µM | ? | ? | ?
Cn1cc(-c2ccc3c(c2)N(CC2CCCCC2)C(=O)COC3)cn1 | . | / | / | / | /
CCN(CC)Cc1cc(C(C)=O)ccc1OCC(C)C | . | . | . | . | .
NC(=O)Nc1ccc(/C=C2\C=Cc3ccccc32)cc1 | / | / | . | / | .
O=C1C=CC(=O)N1CCCCCCN1C(=O)C=CC1=O | -102 | 40µM | . | ? | .
CN(C(=O)CSc1nc2ccccc2o1)C1CCS(=O)(=O)C1 (centres undefined) | . | . | . | . | .
C[N+]1(CC(=O)c2ccc(Cl)c(Cl)c2)CCOCC1 | / | / | . | / | .
CCCCCC[N+](C)(C)CC/C=C1/c2ccccc2Sc2ccc(Cl)cc21 | . | . | / | . | /
CCN(C(=O)c1cc(S(=O)(=O)N2CCCC2)cn1C)c1ccc(OC)cc1 | . | . | . | / | .
SMILES | HCMV antiviral | FMDV inh | VACV mCherry inh | HCV inhibitor | VACV Venus inh
CN(C)S(=O)(=O)c1cccc(-c2csc(N/N=C/c3ccco3)n2)c1 | . | . | ? | ? | .
CCOc1ccc2oc(C(=O)NNC(=O)c3ccccc3O)c(C)c2c1 | -72.2 | . | ? | . | .
COc1cc(NC(=O)c2nccnc2N)cc(C(=O)Nc2cccc(C(F)(F)F)c2)c1 | . | . | . | . | ?
CC(C)C[C@H]1CNC(=S)N1CC1CCCN1C[C@H](CC(C)C)N1C[C@H](Cc2ccc(O)cc2)N(CC2CCCCC2)C1=S (some centres undefined) | -98 | . | ? | 10µM | ?
CC1CCN(CCOCCOc2ccc(Cl)cc2Br)CC1 | . | / | . | 22µM | .
Cc1ccc(C)c(C(=O)CN2C(=O)NC3(CCCCCC3)C2=O)c1 | . | . | . | . | .
O=C(O)c1cccc(N/N=C/c2cccnc2)c1 | . | 13µM | . | . | .
